The structures appear in SMILES notation. Compounds without any hit were thinned out: in the full panel of roughly 79,000, 15% have a hit. A number with no mark means an inactive call. Rule as the data show it: active = growth inhibition above about 70%; inactive = the rest.

This experiment is described as follows: NCI Yeast Anticancer Drug Screen. Data for the mlh1 rad18 strain (AID 175). Particulars: S. cerevisiae mlh1 rad18 strain growth inhibition; at 50.0 µM; active compounds read high. The method in brief: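 Inhibition values reflect reduced growth of mutant yeast versus vehicle-treated controls following compound exposure; the mutations affect DNA damage repair.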
Take `CN(C)C(C)(C)CC(C)(C)C`: the growth inhibition was 26.6%. As for `O=C(NCO)c1ccccc1`, the growth inhibition is 27.9%.

For `NC(N)=Nc1cc2ccccc2c2ccccc12`, the growth inhibition is -4.95%. As for `CCOC(=O)Nc1cc2c(c(N)n1)N=C(c1ccccc1)CO2`, the growth inhibition was -21.9%. `CC(C)CCCC(=O)O`: the growth inhibition is -13.8%. As to `O=C(CCl)Nc1ccc2c(c1)C(=O)c1ccc(NC(=O)CCl)cc1C2=O`, the growth inhibition was 21.9%. As to `COc1cc(C2c3cc4c(cc3C3OC(=O)C2C3CO)OCO4)cc(OC)c1OC` (centres undefined), the growth inhibition was -3.85%. With `NCC(=O)CCC(=O)O`, the growth inhibition was -1.4%. For `COC(=O)c1ccc(C(C)C)cc1`, the growth inhibition is 4.05%. Consider `CN(C)CCN(C)CC(C)(C)C(=O)/C=C/c1ccc(Cl)cc1`, for which the growth inhibition is 31.8%. As for `Cc1cc2nc(CO)[nH]c2cc1C`, the figure is 1.8%; as for `Oc1ccc(O)cc1`, 40.3%; as for `COc1cc(OC)c2ccc(=O)oc2c1`, 24.1%. For `Cc1cc(NC(=O)CSCC(=O)O)no1`, the growth inhibition is -2.75%.

Regarding `O=C1Cc2ccccc2C(=O)O1`, the growth inhibition was 15.6%. On to `COC(=O)c1cc(-c2ccc(Cl)c(Cl)c2)[nH]c(=O)c1C#N`, for which the growth inhibition was 18.6%. As to `CC12CC3CC1C(C(=O)O2)C3C(=O)O` (centres undefined), the growth inhibition is -8.8%. Regarding `O=C(c1ccccc1)C1CCC1`, the growth inhibition was 6.75%. For `CC(=O)OCC1CCCO1` (centres undefined), the growth inhibition is -32%.

The values are drawn from PubChem BioAssay (NCI).
